{
  "source": "PubChem BioAssay (Tox21)",
  "note": "Results filed as inconclusive are left out. Where a call stands in place of a potency, no number is given. Some compounds were tested as several samples or in several runs, with calls that do not always agree. Calls of active or inactive are those of the source. The call rests on the fitted dose curve; in most records, active means well fitted activation curve with a large enough effect in the repeat runs; inconclusive means weak or mixed curves; inactive means flat fitted curve, though single readings scatter. Potency means the concentration at half of the fitted maximal effect.",
  "data": [
    {"assay": "Caspase-3/7 induction in HepG2 cells by small molecules, qHTS assay (AID 1346978); further: nearly all actives have a fitted effect of over 15% in size", "conditions": "HepG2 caspase-3/7 activation, Caspase-Glo luminescence, 17 h; series mostly up to 92.4 µM", "source_text": "National Center for Advancing Translational Sciences [NCATS] NIH Chemical Genomics Center [NCGC] U.S. Environmental Protection Agency [EPA] National Institutes of Environmental Health Sciences [NIEHS] National Toxicology Program [NTP] Assay overview: Apoptosis is a process of programmed cell death and plays a central role in the development of multicellular organisms. It is a highly regulated process and induces cell death by activating caspases, which are the members of cysteine aspartic acid-specific protease (caspase) family. Caspases involved in apoptosis are classified by their mechanism of action as initiator caspases (caspase-2, -8, -9 and -10) and executioner caspases (caspase-3, -6, and -7). Inhibition of apoptosis results in number of cancers, autoimmune diseases, inflammatory diseases and viral infection. To identify small molecule compounds that induce apoptosis, a homogeneous, luminescent Caspase-Glo 3/7 assay was used. Wild type HepG2 cells were used to screen Tox21 libraries for identifying caspase-3/7 activity inducers.\nAssay Protocol Summary: HepG2 cells were dispensed at 2,000 per well in 5uL of culture medium into white solid bottom 1536-well plates (Corning Life Sciences, Corning, NY) using a Multidrop Combi (Thermo Scientific, Waltham, MA) dispenser. The assay plates were incubated at 37 C and 5% CO2 for 5hr, and then 23nL of compounds dissolved in DMSO and positive control were transferred using a Pintool station (Wako, San Diego, CA). The assay plates were incubated at 37C and 5% CO2 for 17hr. For caspase-3/7 activity read, 4uL of Caspase-Glo 3/7 reagent (Promega Corporation, Madison, WI) was added to each well of the assay plates using Flying Reagent Dispenser (FRD, Aurora Discovery, San Diego, CA) and incubated the assay plates at room temperature for 30min. The luminescence signal was quantified using a ViewLux plate reader (Perkin Elmer, Shelton, CT).", "values": [
      {"compound": "N[C@H](Cc1c[nH]c2ccccc12)C(=O)O", "Potency": "inactive"},
      {"compound": "CCOC(=O)n1ccn(C)c1=S", "Potency": "inactive"},
      {"compound": "CNC(=O)Oc1ccc2c(c1)[C@]1(C)CCN(C)[C@@H]1N2C", "Potency": "inactive"},
      {"compound": "Nc1ccc(Cl)c(N)c1", "Potency": "inactive"},
      {"compound": "c1ccc2c(c1)Cc1ccccc1-2", "Potency": "inactive"},
      {"compound": "COc1ccc(N)c(C)c1", "Potency": "inactive"},
      {"compound": "C[C@]12CCC(=O)C=C1CC[C@@H]1[C@@H]2[C@@H](O)C[C@@]2(C)[C@H]1CC[C@]2(O)C(=O)CO", "Potency": "inactive"},
      {"compound": "CN(C)c1ccc(Cc2ccc(N(C)C)cc2)cc1", "Potency": "inactive"},
      {"compound": "CC(=O)OCc1ccco1", "Potency": "60.8 µM (active) and inactive"},
      {"compound": "COc1ccccc1OCC(O)CO", "note": "(stereo not given)", "Potency": "inactive"},
      {"compound": "CC(C)CC(=O)CC(C)CC(C)C", "note": "(stereo not given)", "Potency": "inactive"},
      {"compound": "CCCCOC(=O)c1ccc(N)cc1", "Potency": "inactive"},
      {"compound": "N#Cc1ccccc1", "Potency": "inactive"},
      {"compound": "CCNc1ccccc1", "Potency": "inactive"},
      {"compound": "Nc1nc(N)nc(-c2ccccc2)n1", "Potency": "inactive"},
      {"compound": "C=Cc1ccc(C)cc1", "Potency": "inactive"},
      {"compound": "CC(O)CC(C)(C)O", "note": "(stereo not given)", "Potency": "inactive"},
      {"compound": "COCCCN", "Potency": "inactive"},
      {"compound": "CC(=O)OCc1ccccc1", "Potency": "inactive"},
      {"compound": "O=C(OCC1CCC2OC2C1)C1CCC2OC2C1", "note": "(stereo not given)", "Potency": "inactive"},
      {"compound": "CC(C)(C)c1cc(Cc2cc(C(C)(C)C)c(O)c(C(C)(C)C)c2)cc(C(C)(C)C)c1O", "Potency": "inactive"},
      {"compound": "COC(=O)CCCC(=O)OC", "Potency": "inactive"},
      {"compound": "CCCCCCCCCCCCCCCC(=O)OC(C)C", "Potency": "inactive"},
      {"compound": "OCc1ccccc1", "Potency": "inactive"},
      {"compound": "CCCCCCC=O", "Potency": "inactive"},
      {"compound": "CCc1ccccc1CC", "Potency": "inactive"},
      {"compound": "CCCCCCCCCCN", "Potency": "inactive"},
      {"compound": "Cc1ccc(S(=O)(=O)N=C=O)cc1", "Potency": "inactive"},
      {"compound": "O=C(O)c1ccc(C(=O)O)c(C(=O)O)c1", "Potency": "inactive"},
      {"compound": "C=CCc1ccc(OC)c(OC)c1", "Potency": "inactive"},
      {"compound": "CCOCC(=O)O", "Potency": "inactive"},
      {"compound": "COc1ccc([N+](=O)[O-])cc1N", "Potency": "inactive"},
      {"compound": "C=C(C)CNCC", "Potency": "inactive"},
      {"compound": "CC(C)CC(C)O", "note": "(stereo not given)", "Potency": "inactive"},
      {"compound": "CC(C)=CCl", "Potency": "inactive"},
      {"compound": "COC(=O)c1cccnc1", "Potency": "inactive"},
      {"compound": "C=CC[N+](C)(C)CC=C", "Potency": "inactive"},
      {"compound": "Cc1ccc([N+](=O)[O-])cc1S(=O)(=O)O", "Potency": "inactive"},
      {"compound": "CC1(C)OC[C@@H]2O[C@@]3(C(=O)O)OC(C)(C)O[C@H]3[C@@H]2O1", "Potency": "inactive"},
      {"compound": "O=C(O)CCCCCCCCC(=O)O", "Potency": "inactive"}
    ]}
  ]
}
